This is an account of results in PubChem BioAssay (NCI).

This is part of a sample that, as a whole, favours compounds with a hit. Of some 83,000 tested, about 20% had one in any assay.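 Growth was measured after 48 h exposure to one concentration of compound in 96-well plates. Values under 10 count as active.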 Activity calls are given as the source filed them.

The subject of the experiment is MDA-MB-468 breast. Briefly: NCI-60 one-dose screen, 48 h (100 = growth as untreated, 0 = no growth, -100 = all killed). Conditions: 10 µM unless noted.
With `CCNCC(C)(C)O`, the growth is 115% (inactive).

In the case of `COc1ccc(-c2nc3sccn3c2-c2ccnc(NCCNS(=O)(=O)c3ccc(C(F)(F)F)cc3)n2)cc1`, the growth was 30.2% (inactive).

Consider `CCCC(=O)c1cccs1`, for which the growth was 96.9% (inactive).

On to `COc1cc2c(cc1-c1c(C)noc1C)ncc1nc(C3CCC(F)(F)CC3)n([C@H](C)COC(F)F)c12`, for which the growth was 33.6% (inactive).

Regarding `O=C(/C=C/c1ccc(C(F)(F)F)cc1)Nc1ccc(C=C2c3ccccc3C(=O)c3ccccc32)cc1`, the growth is 33.5% (inactive).

On to `COC(=O)c1ccc(CSc2nnc(-c3c(C)nc4ccc(C)cn34)o2)cc1`, for which the growth is 93.2% (inactive).

With `CC(C)CN1CC(C(=O)Nc2ccc3c(c2)-c2ccccc2C3)CC1=O` (stereo not given), the growth was 60.5% [50 µM] (inactive).

As for `CS(=O)(=O)c1nccc(-c2c(-c3ccc(OCCc4ccccc4)cc3)nc3sccn23)n1`, the growth is -81.5% (active).

In the case of `CCCn1ccnc1C(O)c1ccc(OCc2ccccc2)c(OC)c1` (stereo not given), the growth is 90.5% (inactive).

For `COc1ccc2c(CCCc3ccc(Cl)cc3Cl)c3[n+](cc2c1OC)CCc1cc2c(cc1-3)OCO2`, the growth was -49% (active).

As to `COc1ccc(-c2n[nH]nc2-c2cc(OC)c(OC)c(OC)c2)cc1`, the growth is -0.494% (active).

As for `CC(=O)Nc1nc(C)c(C(=O)N/N=C/c2cccn2C)s1`, the growth is 111% (inactive).

For `Cc1cc(NC(=O)Nc2cccc3ccccc23)no1`, the growth is 107% (inactive).

For `COc1ccc(Nc2nc3ccc(NC(=O)NC4CCCCC4)cc3[nH]c2=O)cc1`, the growth is 96% (inactive).

For `COc1cc2c(c(OC)c1O)C(=O)C(OC)C(c1ccc(O)c(O)c1)O2` (stereo not given), the growth was 7.99% (active).
